# Assay outcomes as filed in PubChem.
# Rows were chosen to be rich in hits. Some 11% of all compounds tested hit in one or more screens of this group.
# HPGD block – blocks human HPGD enzyme activity | P15428 | purified HPGD, NADH fluorescence kinetic, PGE2 substrate | Potency, µM, for the others: at the highest dose activity change, negative = inhibition, usual class: inhibitors | 4.3% of 150,000 active; active = well fitted inhibition curve with a large enough effect, not every such curve was filed as active; inconclusive = small, poorly fitted or top-dose-only effect, or another doubt; inactive = no such curve, though single readings can be large or run the other way; also: potency is read from the fitted curve at half-maximal effect
#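 NADH formation kinetics: reaction with 30 uM PGE2 and 1 mM NAD+ (final), 20 nM enzyme, Tris-HCl pH 8 with Tween 20, after 15 min compound preincubation at room temperature. Fluorescence change, last versus first of five reads.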
# ALOX12 inhib – 12-hLO (ALOX12) enzyme inhibition; 0.12% of 150,000 active; Potency, µM (doses to about 57.1 µM), inactives show at the top dose activity change, negative = inhibition, usual class: inhibitors; purified 12-hLO, xylenol orange hydroperoxide absorbance; also: potency is read from the fitted curve at half-maximal effect; nearly all actives have a fitted effect of over 55% in size
# Target sequence (P18054 whole entry, looked up): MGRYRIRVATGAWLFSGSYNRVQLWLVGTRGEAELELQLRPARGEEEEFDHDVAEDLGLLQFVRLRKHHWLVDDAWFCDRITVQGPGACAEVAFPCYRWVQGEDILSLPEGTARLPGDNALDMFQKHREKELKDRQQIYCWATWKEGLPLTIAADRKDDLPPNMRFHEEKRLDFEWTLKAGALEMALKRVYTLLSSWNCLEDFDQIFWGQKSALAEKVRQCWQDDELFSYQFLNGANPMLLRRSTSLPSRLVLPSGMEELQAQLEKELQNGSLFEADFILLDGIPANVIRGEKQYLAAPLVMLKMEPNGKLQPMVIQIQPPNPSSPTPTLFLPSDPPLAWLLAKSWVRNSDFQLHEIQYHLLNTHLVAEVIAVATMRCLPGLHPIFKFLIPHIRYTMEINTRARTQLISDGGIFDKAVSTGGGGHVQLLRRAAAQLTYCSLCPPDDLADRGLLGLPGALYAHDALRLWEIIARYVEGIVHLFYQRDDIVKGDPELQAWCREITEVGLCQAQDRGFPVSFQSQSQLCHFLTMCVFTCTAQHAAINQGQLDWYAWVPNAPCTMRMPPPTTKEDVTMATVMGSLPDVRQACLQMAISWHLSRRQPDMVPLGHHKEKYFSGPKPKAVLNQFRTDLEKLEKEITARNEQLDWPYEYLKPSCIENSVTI
#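 Purified human 12hLO (150 nM final) was preincubated with compounds for 15 min at room temperature in 25 mM Hepes pH 7.0, 0.01% Triton X-100, then reacted with 40 uM arachidonic acid for 30 min. Hydroperoxide was detected with ferrous iron/xylenol orange.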
# ALDH1A1 inh – inhibitors of human aldehyde dehydrogenase 1A1 | 7.3% of 220,000 active | AID 1030 | Purified ALDH1A1, NADH fluorescence, propionaldehyde substrate | P00352 | Potency, µM (highest dose often 75.3 µM), for the others: at the top dose activity, negative = inhibition, hits mostly inhibitors; active = well fitted inhibition curve with a large enough effect, not every such curve was filed as active; inconclusive = small, poorly fitted or top-dose-only effect, or another doubt; inactive = no such curve, though single readings can be large or run the other way;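 also: potency is read from the fitted curve at half-maximal effect; plate controls were no enzyme wells and a reference inhibitor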
# IMPase Li inh – cell-permeable IMPase inhibitors with lithium potentiation; CHO-M1 cells, IP1 TR-FRET (IP-One), carbachol + lithium; Potency, µM (top dose mostly 59.4 µM), for inactives: top-dose activity, negative = IMPase inhibition, usual class: inhibitors; 0.35% of 210,000 active;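 also: IP1 builds up when IMPase is blocked and the TR-FRET signal falls; potency is read from the fitted curve at half-maximal effect; plate controls were basal vehicle for no effect and high inhibitor control for full effect; nearly all actives have a fitted effect of over 50% in size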
#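 IP1 accumulation measured by competitive TR-FRET in lysed CHO-M1 cells after 30 min compound exposure at 37C, with a small lithium addition to potentiate weak responses. Hill-equation AC50 from ratio and donor-channel data.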
# PNC assembly inh – blocks assembly of the perinucleolar compartment; 3.1% of 140,000 active; activity change (PNC), negative = inhibition, % at 10 µM; PC3M PTB-GFP, PNC prevalence imaging, 16 h; stronger effect = lower value;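 active = readout at or below -70, meaning at least 70% loss of cells showing the perinucleolar compartment, a nuclear body marking cancer cells; inconclusive = readout between -30 and a set limit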;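 also: plate controls were DMSO wells for no effect and camptothecin positive control wells for full effect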
#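 PC3M cells stably expressing PTB-GFP, 750–1000 cells/well, treated 16 h at 37 °C with compound (23 nl of library stock), in duplicate. After paraformaldehyde fixation and Hoechst stain, imaged at 20x; PNC prevalence scored by image analysis.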
# IMPase cell inh – IMPase inhibition in cells; P97697; CHO-M1 cells, IP1 accumulation, HTRF TR-FRET ratio; inhibition (IP1 accumulation), % at 46.1 µM; 120,000 tested, under 10 active; AID 901; active = well fitted curve in the direction sought with a large enough effect in the signal ratio, not every such curve was filed as active; inconclusive = small, poorly fitted or top-dose-only effect, or a change in a side signal; inactive = no such curve, though single readings can be large or run the other way; the % refers to the signal ratio;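 also: cells stimulated with carbachol in lithium chloride buffer; plate controls were DMSO basal wells for no effect and reference inhibitor wells for full effect; higher means more IMPase inhibition seen as more IP1 and lower FRET ratio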
#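 CHO-M1, 2000 cells/well, cultured 16–30 h; cpd up to 46 uM; carbachol (50 uM solution, stimulation buffer w/ 50 mM LiCl, pH 7.4), 30 min 37C; IP-One TR-FRET, 10 min RT; Ex 320/Em 665, 620; Hill-fit AC50.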
# * marks the source's active call; other numbers are inactive results; ? = inconclusive; . = not tested or not shown; [ ] = remark or other dose. Unless noted, calls follow the shape of the dose curve; as a rule, active = well fitted curve in the direction sought with a large enough effect; inconclusive = small, poorly fitted or top-dose-only effect, or another doubt; inactive = no such curve, though single readings can be large; an effect the other way counts as inactive or inconclusive. Unless noted, % is scaled to controls: 0 for no effect and ±100 for the full control effect.
SMILES,HPGD block,ALOX12 inhib,ALDH1A1 inh,IMPase Li inh,PNC assembly inh,IMPase cell inh
CC1C2CCC3C4CC=C5CC(N(C)C)CC[C@@]5(C)C4CC[C@@]32CN1C (stereo partly drawn),-3%,0%,0%,30%,.,.
c1ccc2cc(NCNc3ccc4ccccc4c3)ccc2c1,-16%,1%[11.4 µM],?,-3%,.,.
Nc1c(OCC(=O)O)ccc2cc(S(=O)(=O)O)ccc12,-15%,-1%[11.4 µM],-1%[13.5 µM],14%,.,.
Cc1ccc2c(c1)c1c3n2CC(=C2C(=O)OC(C)(C)OC2=O)NC3CCC1 (stereo not drawn),-17%,-20%,10µM*,8%[38.3 µM],8,-7
CCN(CC)S(=O)(=O)c1ccc(F)c(C(=O)NCCC(C)C)c1,-11%,0%,1%,0%,-100*,8
COc1ccc(NC(=O)N2CCCC3(CCN(C(=O)c4cc(C(F)(F)F)cc(C(F)(F)F)c4)CC3)C2)cc1,-7%,0%,2%,-21%,.,.
Cc1cc(SC(C)C(=O)Nc2ncc(Cl)cc2Cl)nc2ccccc12 (stereo not drawn),-10%,2%,-8%,11%,-92*,.
O=C(CNC1CCCCCC1)c1cccs1,?,-2%,6µM*,12%,-16,.
O=C(OCn1ncc(Br)c(Br)c1=O)c1c(F)cccc1F,28µM*,-4%,0.5µM*,8.9µM*,?,-25
C=CCn1c(SCc2csc(C)n2)nc2sc3c(c2c1=O)CCCCC3,-6%,-2%,22µM*,46%[38.3 µM],-20,4
c1ccc(COc2ccc(OCCCn3cncn3)cc2)cc1,-14%,-1%,-3%,33%[38.3 µM],4,3
Cn1c(=O)[nH]c2sc3c(c2c1=O)CC(C)(C)OC3,?,-1%,0%,35%[38.3 µM],?,-1
COc1ccc(CCN(Cc2ccccn2)C(=S)Nc2ccccc2C)cc1OC,.,.,20µM*,18%,.,.
CN(C(=O)CSc1nnc2ccccn12)C1CCS(=O)(=O)C1 (stereo not drawn),-16%,9%,-15%,20%[38.3 µM],?,-5
CN(C)c1cccc(NC2=CC(=[N+]3CCOCC3)CC(C)(C)C2)c1,?,-10%,28µM*,64%[38.3 µM],?,0
CCN(CC)CCNC(C(=O)Nc1cccc(C(C)=O)c1)c1ccccc1 (stereo not drawn),.,.,14µM*,25%,.,.
O=C1Nc2ccccc2N(O)N1c1ccc(Cl)cc1,.,.,11%,-4%,.,.
CCCCNC(=S)N1CCN(C(c2ccccc2)c2ccccc2)CC1,.,.,28µM*,8%,.,.
O=C(COc1ccc2oc3c(c2c1)CCCC3)Nc1ccc(Cl)cc1,.,.,.,.,.,1
O=C(c1ccc(Br)cc1)c1cc([N+](=O)[O-])ccc1N1CCCCC1,-13%,-7%,2.8µM*,-23%[38.3 µM],?,-21
COC(=O)Sc1nc(N2CCOCC2)c2c(c1C#N)CC(C)(C)OC2,.,-6%,14µM*,.,-116*,-21
COc1ccc(OCC2CN3C(CCC(C)C3c3ccc(Br)cc3)C(=O)O2)cc1 (stereo not drawn),.,.,6%[13.5 µM],.,.,.
C=CCN(C(=O)CSC1=NC(=O)CN1C(C)=O)c1nc(C)c(-c2ccccc2)s1,.,.,6.3µM*,18%,.,.
CCn1ccnc1CN(C)Cc1cn(-c2cccc(C)c2)nc1-c1cccc(F)c1,.,.,20µM*,25%,.,.
Cc1ccc(C(=O)CSc2nnc(CNc3nc(-c4ccccc4)cs3)n2C)cc1,-21%,-8%,14µM*,-5%[38.3 µM],12,-1
SMILES,HPGD block,ALOX12 inhib,ALDH1A1 inh,IMPase Li inh,PNC assembly inh,IMPase cell inh
O=C1OC(NC(=O)c2ccccc2)C(n2cc(CO)nn2)=C1Cl (stereo not drawn),22µM*,-15%,13µM*,19%[38.3 µM],20,2
Fc1ccc(/C=N/NC(=S)Nc2cccnc2)cc1F,.,.,?,18%,.,.
C/C(CC(=O)NC(C)(C)C)=N\NC(=O)COc1ccc(C)cc1Br,.,.,14µM*,-8%,.,.
COC(=O)c1c(NC(=O)CN2CCCc3ccccc32)sc(C)c1C,-12%,-4%,20µM*,3%,8,.
Cc1ccc(CCN2CC(C(=O)NCc3ccco3)CC2=O)cc1 (stereo not drawn),-12%,7%,28µM*,2%[38.3 µM],?,2
CC1(C)C(C(=O)O)N2C(=O)CC2S1(=O)=O (stereo not drawn),-4%,-1%[0.00818 µM],6%,-4%,.,.
Cn1c(=O)cc(SCC(=O)N2CCCC2)c2ccc(Cl)cc21,14µM*,2%,?,-22%[38.3 µM],76,-29
COc1ccccc1NC(=O)NCc1ccc2c(c1)OCO2,-14%,5%,13%,6%,-14,1
CCOc1ccc(NC2c3ccccc3C(=O)N2Cc2ccc3c(c2)OCO3)cc1 (stereo not drawn),28µM*,-21%,?,14%[38.3 µM],-22,17
O=C(c1cccc(F)c1)N1CCC[C@@]2(CCN(Cc3ccncc3)C2)C1,?,1%,?,5%,.,.
CCCN1C(=O)/C(=C/c2ccc(N3CCCC3)c(C)c2)NC1=S,-30%,-19%,0.22µM*,9%[38.3 µM],?,14
COC(=O)CN1C(=S)N(c2ccc(Cl)cc2)C(=O)C1CC(=O)Nc1ccc(F)cc1 (stereo not drawn),-14%,-9%,?,9%,?,4
Cc1ccc(NC(=O)c2cc(N3C(=O)C=CC3=O)ccc2Cl)cc1C,3.2µM*,-25%,2.2µM*,9%,2,6
CC(O)c1nc2ccccc2n1CCOc1ccccc1 (stereo not drawn),-4%,-6%,-8%,3%,84,12
CN(CCNC(=O)c1cn(C)c2ccc(S(=O)(=O)N3CCCC3)cc2c1=O)CCc1ccccc1,-7%,-3%,32µM*,1%[38.3 µM],?,8
C=C[C@H](N)CCC(=O)O,-9%,-4%,-8%,10%,.,3
COC1=C(Nc2ccc(OC)cc2)C(=O)c2ccccc2C1=O,16µM*,-7%,?,56%,36,.
C[C@@]12C[C@H](O)C3[C@H](CCC4=CC(=O)CC[C@]43C)[C@H]1CC[C@@H]2c1csc(-c2ccccc2)n1 (stereo partly drawn),-15%,.,3%[13.5 µM],10%,.,.
O=C(COC(=O)c1cccs1)NCC1CCCO1 (stereo not drawn),?,-1%,0%,-18%[38.3 µM],-11,-6
C[C@H](O/N=C1/[C@H]2O[C@@H]2[C@@H](O)[C@H]2[C@H]1CCn1c(=O)n(-c3ccccc3)c(=O)n12)c1cn([C@H](CO)Cc2ccccc2)nn1,.,.,-1%[13.5 µM],.,.,.
CC(C)(O)[C@@H]1CCC[N+]2(C)CCCC[C@H]12 (stereo partly drawn),-4%,.,13%,16%,.,.
CSCCC(Nc1ncnc2ccc(Br)cc12)C(=O)O (stereo not drawn),-19%,5%,?,10µM*,15,-27
O=C(c1ccco1)N1CCC2(CCCN(c3ccccc3)C2)CC1,-2%,-12%,?,1%,.,.
